# About 13,000 (27%) of roughly 48,000 compounds showed an effect of 50% or more. Some of the results follow.
# System: Wolbachia pipientis
# Test: Anti-Wolbachia Cell-Based Screen
# Type: functional
# Design: scale not given: in the data most compounds retested in dose-response had high values
# Details: 5 µM
row,SMILES,Percent Effect
1,Cc1nc(CN2CCO[C@H]3[C@@H](OCc4ccccn4)CC[C@@H]32)cs1.O=C(O)C(F)(F)F.O=C(O)C(F)(F)F,8%
2,COCc1cncc2c1CCN(Cc1cnn(C)c1)C2.O=C(O)C(F)(F)F.O=C(O)C(F)(F)F,0.729%
3,O=C(N[C@H]1COC[C@@H]1N1CCCC1)c1csc(Cc2ccccc2)n1,115.4%
4,c1cc(CN2CCN(Cc3ccon3)C3(CCCCC3)C2)no1,-15.56%
5,CS(=O)(=O)N1CCC2(CCCN(Cc3ccccn3)C2)CC1.O=C(O)C(F)(F)F,4.513%
6,COCCN1CCC2(CC1)C(=O)Nc1ccc(C(=O)NC(C)C)cc12.O=C(O)C(F)(F)F,101%
7,N#Cc1cccnc1NCCNC(=O)N1CCN2CCCCC2C1 (stereo unspecified),-6.324%
8,COc1cccc(CNC(C)Cn2cccn2)c1OC.Cl (stereo unspecified),8.103%
9,Cc1cnc(N2CCc3c(cnc(C)c3C(=O)O)C2)nc1.O=C(O)C(F)(F)F,-4.301%
10,COCCN1C[C@H]2[C@@H](C1)N(C(=O)COc1ccccc1)CC[C@H]2OC,0.3223%
11,Cc1cccc(CN2CC[C@@H]3[C@@H]2CCN3C(=O)c2ccno2)n1.O=C(O)C(F)(F)F.O=C(O)C(F)(F)F,-0.9424%
12,CN(C)CCN1CCN(Cc2ccco2)Cc2cccnc21.O=C(O)C(F)(F)F.O=C(O)C(F)(F)F.O=C(O)C(F)(F)F,95.25%
13,COCc1cncc2c1CCN(Cc1ccccn1)C2.O=C(O)C(F)(F)F.O=C(O)C(F)(F)F.O=C(O)C(F)(F)F,9.224%
14,O=C(C1CC=CC1)N1CCC2(CC1)OCCO2,105.5%
15,CO[C@H]1CCN(Cc2ccccn2)[C@@H]2CN(Cc3ccco3)C[C@H]12.O=C(O)C(F)(F)F.O=C(O)C(F)(F)F.O=C(O)C(F)(F)F,-3.065%
16,O=C(Nc1cc(C(F)(F)F)c[nH]c1=O)C1CCCN1 (stereo unspecified),84.36%
17,CO[C@H]1CN(CC2CC2)[C@@H]2CCCO[C@H]12.O=C(O)C(F)(F)F,102.7%
18,CS(=O)(=O)NC[C@H]1OC[C@@H]2CN(Cc3cccnc3)CC[C@@H]21,117.5%
19,CN(C)C(=O)CN1CC[C@@H]2O[C@@H](COCc3cccnc3)CC[C@@H]21.O=C(O)C(F)(F)F.O=C(O)C(F)(F)F,-11.44%
20,Cc1cccc(CN2CCO[C@H]3[C@H](Oc4ccccn4)CC[C@@H]32)n1.O=C(O)C(F)(F)F.O=C(O)C(F)(F)F.O=C(O)C(F)(F)F,-5.124%
21,CCO[C@@H]1CC[C@H]2[C@H]1OCCN2Cc1ccoc1.O=C(O)C(F)(F)F,96.95%
22,COCCN1C[C@@H]2OCCN(c3ccnc(N(C)C)n3)[C@@H]2C1,104.4%
23,Cc1ccccc1CC(=O)N1C[C@@H](O)[C@H](N2CCOCC2)C1,153.4%

row,SMILES,Percent Effect
1,O=C(Cn1ccc2c(Cl)cccc21)N1CCC2(CC1)OCCO2,11.16%
2,CC[C@H]1CN2CC[C@H]1C[C@@H]2CNC(=O)Nc1cccc(C#N)c1,1.181%
3,COCCNC(=O)C[C@@H]1COC[C@H]2CN(Cc3cccnc3)C[C@@H]12,116.3%
4,O=C(O)C(F)(F)F.O=C(O)C(F)(F)F.c1cc(CO[C@@H]2CN(Cc3ccoc3)[C@@H]3CCCO[C@@H]32)ccn1,101.1%
5,CS(=O)(=O)N1CCO[C@@H]2CN(Cc3ccncc3)C[C@@H]2C1.O=C(O)C(F)(F)F.O=C(O)C(F)(F)F,13.84%
6,CN(C)C(=O)COC[C@H]1CC[C@@H]2[C@@H](CCN2Cc2ccccn2)O1.O=C(O)C(F)(F)F.O=C(O)C(F)(F)F,-0.6188%
7,O=C(C1CC(=O)N(c2ccccc2Br)C1)N1CCC2(CC1)OCCO2 (stereo unspecified),-9.549%
8,CC(C)NC(=O)N1CCOC2(CCCNC2)C1 (stereo unspecified),-11.25%
9,CCCn1ncc(CN2CCCC(C(=O)c3ccc(Cl)cc3C)C2)c1C (stereo unspecified),-13.45%
10,CN(CCc1ccccc1)Cc1c(C2CC2)[nH]c2ncccc12,128%
11,OC[C@@H]1[C@H]2CN(c3ccccn3)CCN2C[C@H]1c1ccccc1,110.4%
12,Cc1cc(C(=O)N[C@H]2COC[C@@H]2N2CCOCC2)c2ccc(F)cc2n1,-11.09%
13,O=c1c2ccccc2cnn1Cc1cncn1C1CC1,94.68%
14,CC(C)CNC(=O)N1C[C@@H]2CCCN[C@@H]2C1,-10.44%
15,CC1(C)C(C(=O)NCCC2CN(Cc3c[nH]cn3)CCO2)C1(C)C (stereo unspecified),-1.625%
16,Cn1cc(CN2CCN3C[C@H](Oc4cccnc4)C[C@H]3C2)cn1,-3.726%
17,O=C(Nc1cccnc1)[C@H]1C[C@@H]2CCN(Cc3nccs3)C[C@@H]2O1.O=C(O)C(F)(F)F.O=C(O)C(F)(F)F,21.14%
18,CCN1CCc2c(CNC(=O)c3nccn3C)cncc2C1.Cl.Cl.Cl,11.07%
19,CC(C)c1cc(N2CCC3(CC2)CN(C)CCN3C)ncn1,-0.4054%
20,Cc1noc(C)c1CN1CC[C@@H]2O[C@H](COCC3CC3)CC[C@@H]21.O=C(O)C(F)(F)F,3.642%
21,O=C(O)C(F)(F)F.O=C1[C@H]2CN(Cc3ccco3)C[C@H]2CN1c1cncnc1,5.677%
22,O=C(O)C(F)(F)F.O=C(O)C(F)(F)F.O=C(O)C(F)(F)F.c1cnc(NC[C@H]2OC[C@@H]3CCN(Cc4nccs4)C[C@@H]32)nc1,101%
23,COCCN1CCN(c2cc(OC)ncn2)Cc2ccc(C)nc21,108.6%

row,SMILES,Percent Effect
1,CNC(=O)c1ccc2c(c1)C1(CCN(C(C)C)CC1)C(=O)N2.O=C(O)C(F)(F)F,95.47%
2,CO[C@H]1CN(Cc2ccc(C)o2)[C@@H]2CCCO[C@H]12.O=C(O)C(F)(F)F,-4.054%
3,Cc1cc(CN2C[C@@H]3CN(C(=O)c4ccsc4)CCO[C@@H]3C2)no1.O=C(O)C(F)(F)F,15.19%
4,O=C(C1CCCCC1)N1CCC2(CC1)OCCO2,92.72%
5,CC(Cc1cccc(Cl)c1)NC(=O)NCc1ncnn1C (stereo unspecified),-5.872%
6,Cc1ccc(CN2CC[C@H]3[C@H]2CC(=O)N3c2cccnc2)o1.O=C(O)C(F)(F)F.O=C(O)C(F)(F)F,1.465%
7,O=C(O)CC(O)(CC(=O)O)C(=O)O.O[C@@]1(c2ccccn2)CC[C@H]2CN(Cc3cccc(Cl)c3Cl)C[C@H]21,-2.173%
8,CCN1C[C@H]2N(c3ncccn3)CCC[C@@]2(C(=O)NCC2CC2)C1,121.2%
9,CCOCCN1CCO[C@H]2[C@H](OCc3ccccn3)CC[C@@H]21.O=C(O)C(F)(F)F.O=C(O)C(F)(F)F,26.08%
10,COCCN1CCOCC2(C1)CN(C(=O)c1conc1C)CCO2.O=C(O)C(F)(F)F (stereo unspecified),91.15%
11,COc1ccc(CCN)cc1-c1ccc(C(N)=O)cc1,-8.06%
12,Cn1ccnc1CN1CCN2C[C@H](Oc3cncnc3)C[C@H]2C1.O=C(O)C(F)(F)F.O=C(O)C(F)(F)F,-0.7067%
13,Cc1ccc2c(n1)N(CC1CC1)CCN(Cc1ccco1)C2.O=C(O)C(F)(F)F.O=C(O)C(F)(F)F,13.96%
14,Cc1nc(CN2CCO[C@@H]3CC(COc4ccccn4)C[C@H]32)cs1.O=C(O)C(F)(F)F.O=C(O)C(F)(F)F (stereo partly specified),94.34%
15,CNS(=O)(=O)CC(=O)NC(C)Cc1ccc(Br)cc1 (stereo unspecified),-6.603%
16,CC(C)N1CCO[C@H]2CN(C(=O)Cc3cccs3)C[C@H]21.O=C(O)C(F)(F)F,10.95%
17,O=C(COc1ccc(Cl)cc1Cl)N1CCCSCC1CN1CCOCC1 (stereo unspecified),-6.318%
18,COc1ccc(CCN)cc1-c1ccc(S(C)(=O)=O)cc1,-7.949%
19,CN1CCOC(CN(C(=O)CN2CCCC2=O)c2nccs2)C1 (stereo unspecified),101.5%
20,CN(C)CCNC(=O)[C@H]1C[C@H]2CN(c3ncccn3)C[C@H]2N1C.O=C(O)C(F)(F)F.O=C(O)C(F)(F)F.O=C(O)C(F)(F)F,-2.268%
21,COC[C@]12COC[C@H]1CN(Cc1ccc3ccccc3n1)C2.O=C(O)C(F)(F)F.O=C(O)C(F)(F)F,-16.09%
22,O=C(c1ccno1)N1CC[C@@H]2CN(C3CCOCC3)CCO[C@@H]2C1,85.56%
23,c1ccc(CN2CC[C@H]3CO[C@H](CNc4ncccn4)[C@H]3C2)nc1,-4.696%

row,SMILES,Percent Effect
1,CCc1noc(CN(C)CCC(=O)Nc2ccc(C#N)c(Cl)c2)n1,4.268%
2,COc1cc(N2C[C@H]3CN(Cc4ccccn4)C[C@H]3C2)ncn1.O=C(O)C(F)(F)F,127.8%
3,CC[C@@H]1N(CC2CC2)CCC[C@]12CCC(=O)N2.O=C(O)C(F)(F)F,-18.87%
4,COCCN1CCN(Cc2ccncc2)c2ncccc2C1.O=C(O)C(F)(F)F.O=C(O)C(F)(F)F.O=C(O)C(F)(F)F,-7.245%
5,CCC[C@]12CN3C[C@](C)(CN(C1)C3c1[nH]c(=O)[nH]c(=O)c1C)C2=O (stereo partly specified),118.8%
6,CCCN1CCN(C(=O)c2cncnc2C)[C@H]2CS(=O)(=O)C[C@H]21,18.46%
7,CC(C)=CCN1C[C@H]2CC[C@@H]1CN(C(=O)Cc1c(C)nc(C)[nH]c1=O)C2,-7.395%
8,O=C(NC1CCC1)[C@H]1C[C@H]2NCCO[C@@H]2C1,-2.9%
9,c1cc([C@H]2C[C@@H]3CCN(Cc4nccs4)C[C@H]3O2)ncn1,-0.9402%
10,Cc1ccc(CC(=O)N2CCN(C(C)c3ccccc3F)CC2)cn1 (stereo unspecified),7.645%
11,Cc1ccc2nc(C)cc(C(=O)N[C@H]3COC[C@@H]3N3CCOCC3)c2c1,-2.538%
12,CN(C)c1ncc2c(n1)C1(CCN(CC3CC3)C1)COC2.O=C(O)C(F)(F)F (stereo unspecified),-11.31%
13,O=C(c1ccncc1)N1CCN2C[C@H](Oc3cncnc3)C[C@H]2C1,8.644%
14,O=C(O)C(F)(F)F.O=C(O)C(F)(F)F.O=C1[C@H]2CN(C3CCOCC3)C[C@H]2CN1Cc1ccncc1,-10.38%
15,COc1c(CNCCc2c[nH]c3cc(F)ccc23)c(C)nn1C,86.39%
16,CC(=O)N1CCC2(CCN(CC(C)C)C2)C1 (stereo unspecified),-12.71%
17,CNC(=O)CN1CCOCC2(CCCN(Cc3cccnc3)C2)C1.O=C(O)C(F)(F)F.O=C(O)C(F)(F)F.O=C(O)C(F)(F)F (stereo unspecified),-4.883%
18,CC(Cn1ccnc1)NCc1n[nH]c2c1CCC2 (stereo unspecified),-9.016%
19,Cc1cccc(-c2ncc(CNC(C)Cc3ccncc3)cn2)c1 (stereo unspecified),-2.738%
20,Cn1cc(CN2CCC3(CC2)C(=O)Nc2ccccc23)cn1.O=C(O)C(F)(F)F,-7.765%
21,COc1ccc(CN2C[C@H]3CCC[C@@H](CN(C)C4CC4)[C@H]3C2)cn1.O=C(O)C(F)(F)F.O=C(O)C(F)(F)F,14.86%
22,CN1CCC(N2CCN3C(=O)NC[C@H]3C2)CC1,-3.981%
